# According to the supplement of paper PMC7366291:
# Structures can show the parent of a compound that is named as a salt. ± gives the standard deviation of the averaged measurements.
# Test system: Danio rerio Tg(wt1b:EGFP) embryo, pronephros
# Experiment: glomerular width (mean of left and right), fold change vs DMSO control; higher = wider glomerulus
# Conditions: 25 µM; exposure: 24-48 hpf
# Outline: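 Distances and angles describing the pronephros were computed by a Fiji macro from 16 reference points set manually on maximum projections of dorsal images. These images came from dechorionated Tg(wt1b:EGFP) zebrafish embryos held in agarose-filled 96-well plates after exposure to 25 μM compound in 0.5% DMSO, in HEPES-buffered E3 with 0.003% PTU, from 24 to 48 hpf at 28.5°C. Any value more than 2 SD from the feature mean was excluded. Features are stated as fold change relative to the mean of same-day DMSO-treated embryos.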
row,SMILES,glomerular width
1,O=C1CC[C@@]2(O)[C@H]3Cc4ccc(O)c5c4[C@@]2(CCN3CC2CC2)[C@H]1O5 [Naltrexone hydrochloride dihydrate],1.124 ± 0.0082
2,CC(=O)NC1CCSC1=O (racemic) [N-Acetyl-DL-homocysteine Thiolactone],1.07 ± 0.041
3,C[N+]1(C)CCOC(O)(c2ccc(-c3ccc(C4(O)C[N+](C)(C)CCO4)cc3)cc2)C1 (centres undefined) [Hemicholinium bromide],0.95 ± 0.00098
4,CN(C)C(=O)Oc1ccc[n+](C)c1 [Pyridostigmine iodide],0.982 ± 0.096
5,CN1C[C@H](C(=O)N[C@]2(C)O[C@@]3(O)[C@@H]4CCCN4C(=O)[C@H](Cc4ccccc4)N3C2=O)C[C@@H]2c3cccc4[nH]cc(c34)C[C@H]21 [Dihydroergotamine tartrate],1.0661 ± 0.00016
6,C[C@]12CCC(=O)C=C1C=C[C@@H]1[C@@H]2CC[C@@]2(C)[C@H]1CC[C@@]2(O)CCC(=O)O [Canrenoic acid potassium salt],1.03 ± 0.033
7,CN[C@@H]1[C@@H](O)[C@@H](O[C@@H]2[C@@H](O)[C@H](O[C@H]3O[C@H](CN)CC[C@H]3N)[C@@H](N)C[C@H]2N)OC[C@]1(C)O.CN[C@@H]1[C@@H](O)[C@@H](O[C@@H]2[C@@H](O)[C@H](O[C@H]3O[C@H]([C@@H](C)N)CC[C@H]3N)[C@@H](N)C[C@H]2N)OC[C@]1(C)O.CN[C@@H]1[C@@H](O)[C@@H](O[C@@H]2[C@@H](O)[C@H](O[C@H]3O[C@H]([C@@H](C)NC)CC[C@H]3N)[C@@H](N)C[C@H]2N)OC[C@]1(C)O [Gentamicine sulfate],1.02 ± 0.024
8,"CC(=O)OCC1=C(C(=O)O)N2C(=O)[C@@H](N)[C@H]2SC1 [Cephalosporanic acid, 7-amino]",1.136 ± 0.0094
9,C[C@]12N[C@H](Cc3ccccc31)c1ccccc12 [Dizocilpine maleate],1.03 ± 0.077
10,C=CCN1CC[C@]23c4c5ccc(O)c4O[C@H]2C(=O)CC[C@@]3(O)[C@H]1C5 [Naloxone hydrochloride],1.01 ± 0.055
11,Clc1ccc(C(OCCN2CCCCC2)c2ccccc2)cc1 (centres undefined) [Cloperastine hydrochloride],1.04 ± 0.069
12,N[C@@H]1C[C@H]1c1ccccc1 [Tranylcypromine hydrochloride],1.021 ± 0.0055
13,c1ccc2c(c1)Nc1ccccc1S2 [Phenothiazine],0.851 ± 0.062
14,C1CCc2nnnn2CC1 [Pentylenetetrazole],0.994 ± 0.07
15,O=C(CCCN1CCC2(CC1)C(=O)NCN2c1ccccc1)c1ccc(F)cc1 [Spiperone],0.978 ± 0.02
16,O=c1[nH]c2ccccc2n1CCCN1CCC(n2c(=O)[nH]c3cc(Cl)ccc32)CC1 [Domperidone],1.03 ± 0.08
17,"NCC(O)c1ccc(O)cc1 (racemic) [(+,-)-Octopamine hydrochloride]",0.94 ± 0.042
18,C=C(C)[C@@H]1[C@H]2OC(=O)[C@@H]1[C@]1(O)C[C@H]3O[C@]34C(=O)O[C@H]2[C@]14C [Picrotoxinin],0.973 ± 0.011
19,CCCC(C)C1(CC)C(=O)NC(=O)NC1=O (centres undefined) [Pentobarbital],0.987 ± 0.044
20,O=c1[nH]c2ccccc2n1C1CCN(CCCC(c2ccc(F)cc2)c2ccc(F)cc2)CC1 [Pimozide],0.673 ± 0.02
21,NC(=O)CN1CCCC1=O [Piracetam],1.08 ± 0.032
22,C[N+]12CCC(CC1)C(OC(=O)C(O)(c1ccccc1)c1ccccc1)C2 (centres undefined) [Clidinium bromide],0.982 ± 0.1
23,CCN(C)C(=O)Oc1cccc([C@H](C)N(C)C)c1 [Rivastigmine],0.8935 ± 0.007
24,CC(N)C(O)c1ccccc1 (centres undefined) [Phenylpropanolamine hydrochloride],0.982 ± 0.054

# Test system: Danio rerio Tg(wt1b:EGFP) embryo, pronephros
# Experiment: fraction of imaged embryos annotated as normal kidney; higher = less nephrotoxic; extreme values may be limits of the assay
# Conditions: 25 µM; exposure: 24-48 hpf
# Outline: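 Zebrafish embryos carrying Tg(wt1b:EGFP) were dechorionated and exposed to 25 μM compound (0.5% DMSO) between 24 and 48 hpf at 28.5°C. Their pronephroi were imaged by widefield fluorescence, and each embryo was classed by hand from maximum projections. The measure is the fraction of embryos per treatment falling in the normal-kidney category.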
row,SMILES,fraction of imaged embryos annotated as normal kidney
1,CCC(COC(=O)c1cc(OC)c(OC)c(OC)c1)(c1ccccc1)N(C)C (centres undefined) [Trimebutine],0.917
2,COc1ccc(Cc2nccc3cc(OC)c(OC)cc23)cc1OC [Papaverine hydrochloride],0.833
3,C=CCC1(CC(C)C)C(=O)NC(=O)NC1=O [Butalbital],0.75
4,COc1ccc(CCN)cc1OC [Homoveratrylamine],0.75
5,C[N+]1([O-])[C@@H]2C[C@@H](OC(=O)[C@H](CO)c3ccccc3)C[C@H]1[C@@H]1O[C@@H]12 (some centres undefined) [Scopolamin-N-oxide hydrobromide],0.909
6,O=P1(N(CCCl)CCCl)NCCCO1 (centres undefined) [Cyclophosphamide],0.75
7,CNC(=O)Oc1ccc2c(c1)[C@]1(C)CCN(C)[C@@H]1N2C [Eserine hemisulfate salt],1
8,COc1ccc2c(c1)[C@]13CCCC[C@@H]1[C@H](C2)N(C)CC3 [Dextromethorphan hydrobromide monohydrate],0.833
9,Cc1cccc(C)c1NC1=NCCCS1 [Xylazine],0.833
10,NCCc1c[nH]c2ccc(O)cc12 [Serotonin hydrochloride],0.667
11,CC(=O)O[C@H]1C[C@H](O[C@H]2[C@@H](O)C[C@H](O[C@H]3[C@@H](O)C[C@H](O[C@H]4CC[C@@]5(C)[C@H](CC[C@@H]6[C@@H]5C[C@@H](O)[C@]5(C)[C@@H](C7=CC(=O)OC7)CC[C@]65O)C4)O[C@@H]3C)O[C@@H]2C)O[C@H](C)[C@H]1O[C@@H]1O[C@H](CO)[C@@H](O)[C@H](O)[C@H]1O [Lanatoside C],0.917
12,O=C1CC[C@@]2(O)[C@H]3Cc4ccc(O)c5c4[C@@]2(CCN3CC2CC2)[C@H]1O5 [Naltrexone hydrochloride dihydrate],0.833
13,CC(=O)NC1CCSC1=O (racemic) [N-Acetyl-DL-homocysteine Thiolactone],0.917
14,C[N+]1(C)CCOC(O)(c2ccc(-c3ccc(C4(O)C[N+](C)(C)CCO4)cc3)cc2)C1 (centres undefined) [Hemicholinium bromide],0.917
15,CN(C)C(=O)Oc1ccc[n+](C)c1 [Pyridostigmine iodide],0.917
16,CN1C[C@H](C(=O)N[C@]2(C)O[C@@]3(O)[C@@H]4CCCN4C(=O)[C@H](Cc4ccccc4)N3C2=O)C[C@@H]2c3cccc4[nH]cc(c34)C[C@H]21 [Dihydroergotamine tartrate],0.833
17,C[C@]12CCC(=O)C=C1C=C[C@@H]1[C@@H]2CC[C@@]2(C)[C@H]1CC[C@@]2(O)CCC(=O)O [Canrenoic acid potassium salt],0.455
18,CN[C@@H]1[C@@H](O)[C@@H](O[C@@H]2[C@@H](O)[C@H](O[C@H]3O[C@H](CN)CC[C@H]3N)[C@@H](N)C[C@H]2N)OC[C@]1(C)O.CN[C@@H]1[C@@H](O)[C@@H](O[C@@H]2[C@@H](O)[C@H](O[C@H]3O[C@H]([C@@H](C)N)CC[C@H]3N)[C@@H](N)C[C@H]2N)OC[C@]1(C)O.CN[C@@H]1[C@@H](O)[C@@H](O[C@@H]2[C@@H](O)[C@H](O[C@H]3O[C@H]([C@@H](C)NC)CC[C@H]3N)[C@@H](N)C[C@H]2N)OC[C@]1(C)O [Gentamicine sulfate],0.667

row,SMILES,fraction of imaged embryos annotated as normal kidney
1,"CC(=O)OCC1=C(C(=O)O)N2C(=O)[C@@H](N)[C@H]2SC1 [Cephalosporanic acid, 7-amino]",1
2,C[C@]12N[C@H](Cc3ccccc31)c1ccccc12 [Dizocilpine maleate],0.917
3,C=CCN1CC[C@]23c4c5ccc(O)c4O[C@H]2C(=O)CC[C@@]3(O)[C@H]1C5 [Naloxone hydrochloride],0.833
4,Clc1ccc(C(OCCN2CCCCC2)c2ccccc2)cc1 (centres undefined) [Cloperastine hydrochloride],0.917
5,N[C@@H]1C[C@H]1c1ccccc1 [Tranylcypromine hydrochloride],0.727
6,c1ccc2c(c1)Nc1ccccc1S2 [Phenothiazine],0.75
7,C1CCc2nnnn2CC1 [Pentylenetetrazole],0.8
8,O=C(CCCN1CCC2(CC1)C(=O)NCN2c1ccccc1)c1ccc(F)cc1 [Spiperone],0.833
9,O=c1[nH]c2ccccc2n1CCCN1CCC(n2c(=O)[nH]c3cc(Cl)ccc32)CC1 [Domperidone],0.818
10,"NCC(O)c1ccc(O)cc1 (racemic) [(+,-)-Octopamine hydrochloride]",0.909
11,C=C(C)[C@@H]1[C@H]2OC(=O)[C@@H]1[C@]1(O)C[C@H]3O[C@]34C(=O)O[C@H]2[C@]14C [Picrotoxinin],0.917
12,CCCC(C)C1(CC)C(=O)NC(=O)NC1=O (centres undefined) [Pentobarbital],0.667
13,O=c1[nH]c2ccccc2n1C1CCN(CCCC(c2ccc(F)cc2)c2ccc(F)cc2)CC1 [Pimozide],0
14,NC(=O)CN1CCCC1=O [Piracetam],0.917
15,C[N+]12CCC(CC1)C(OC(=O)C(O)(c1ccccc1)c1ccccc1)C2 (centres undefined) [Clidinium bromide],0.917
16,CCN(C)C(=O)Oc1cccc([C@H](C)N(C)C)c1 [Rivastigmine],0.917
17,CC(N)C(O)c1ccccc1 (centres undefined) [Phenylpropanolamine hydrochloride],0.917
